In all, about 65,000 compounds went through this assay and about 3,600 (5.5%) were called active. This excerpt belongs to a sample that is enriched for actives. Values without a mark were called inactive.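 Rule for the calls: active = at 10 µM, mean starting fluorescence two-fold or more over control wells; inactive = the rest.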
Experiment: intrinsic fluorescence of library compounds, ex339/em460 – biochemical, MLSMR library, data from DPM-DC assay, artefact control, profiling panel (AID 709);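 note: signal is the first read of a kinetic run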
Conditions: compound autofluorescence, ex339/em460 nm, NADH buffer; at 10 µM; hits give high values; 1 = no-compound wells, NADH background
`COC(=O)c1ccc2c(c1)S(=O)(=O)NC(=NCCCN1CCOCC1)S2` gave a fluorescence fold increase of 1.06.
`Cc1cc(=O)oc(C)c1C(=O)Nc1cnc2ccccc2c1` gave a fluorescence fold increase of 1.27.
In the case of `O=S(=O)(Nc1ccc2nc(-c3ccco3)[nH]c2c1)c1ccccc1`, the fluorescence fold increase is reported as 2.12 (active).
Work on `COC(=O)C(NC(C)=O)(Nc1nc2c(s1)CCCC2)C(F)(F)F` (stereo not given) yielded a fluorescence fold increase of 1.04.
Work on `COC(=O)c1ccc(Oc2nc(Nc3ccc(F)cc3)nc(N3CCCC3)n2)cc1` yielded a fluorescence fold increase of 1.09.
In the case of `COC(=O)c1cn(C)c2ccc(S(=O)(=O)N3CC(C)CC(C)C3)cc2c1=O` (stereo not given), the fluorescence fold increase is reported as 0.95.
In the case of `CCc1nc(Nc2ccc3nccnc3c2)c2oc3ccccc3c2n1`, the fluorescence fold increase is reported as 2.54 (active).
In the case of `O=c1oc2c(CN3CCCCC3)c(O)ccc2c2c1CCCCC2`, the fluorescence fold increase is reported as 2.34 (active).
For `CN(C)CCCNc1c2c(c(C#N)c3nc4ccccc4n13)CCC2`, the fluorescence fold increase was 2.1 (active).
Work on `CCOC(=O)N1CCN(C(=O)c2ccc(S(=O)(=O)c3ccc(C)cc3)c(NC(C)=O)c2)CC1` yielded a fluorescence fold increase of 1.2.
For `CN(c1ccccc1)c1ccc(/C=c2\s/c(=C(/C#N)C(=O)C(C)(C)C)n(Cc3ccco3)c2=O)cc1`, the fluorescence fold increase was 0.95.
`O=C(Oc1ccccc1)c1ccc2nccnc2c1` showed a fluorescence fold increase of 1.04.
`Cc1cc2cc(CN(Cc3cccs3)Cc3nnnn3CC3CCCO3)c(=O)[nH]c2cc1C` (stereo not given) gave a fluorescence fold increase of 1.42.
`CCCn1c(=O)c2[nH]c(C3CCCC3)nc2n(CCC)c1=O` showed a fluorescence fold increase of 1.03.
In the case of `COc1ccc(OC)c2sc(NC(=O)C3COc4ccccc4O3)nc12` (stereo not given), the fluorescence fold increase is reported as 1.19.
For `CC(NCCO)C(=O)C12CC3CC(CC(C3)C1)C2` (stereo not given), the fluorescence fold increase was 1.13.
With `Cc1oc(C)c(C(=O)NCCCC(=O)O)c1C(=O)NCCCC(=O)O` the fluorescence fold increase was 1.14.
`COc1ccc(C2CC(c3ccc(C)cc3)Nc3nc(N)nn32)cc1` (stereo not given) gave a fluorescence fold increase of 1.09.
For `COc1ccc(-n2c(C)cc(C(=O)CSc3nnc(-c4cccs4)o3)c2C)cc1`, the fluorescence fold increase was 1.07.
In the case of `O=C(NCc1ccco1)C1CCCN(S(=O)(=O)c2cnc[nH]2)C1` (stereo not given), the fluorescence fold increase is reported as 1.08.
Compound `O=C(NCc1cn2ccsc2n1)Nc1ccc(Cl)cc1` has a fluorescence fold increase of 1.11.
With `CCc1nc(N2CCN(c3nc(C)cc(C)n3)CC2)c2oc3ccccc3c2n1` the fluorescence fold increase was 2.49 (active).
Work on `O=C(Oc1ccc(-c2nc(-c3ccccn3)no2)cc1)c1ccccc1` yielded a fluorescence fold increase of 1.09.
In the case of `CCOc1nc(-c2ccc(OC)cc2)ccc1-c1noc(-c2cc(OC)c(OC)c(OC)c2)n1`, the fluorescence fold increase is reported as 3.92 (active).
Compound `O=C(CCOc1ccccc1)NCc1ccccc1` has a fluorescence fold increase of 1.
Work on `Cc1ccc(C(c2nnnn2CS(=O)(=O)c2ccc(C)cc2)N2CCC(C(N)=O)CC2)cc1` (stereo not given) yielded a fluorescence fold increase of 1.03.
For `Cc1cc(C)nc(SCc2nnc(SCC(=O)OC3CCCCC3)o2)n1`, the fluorescence fold increase was 1.08.
With `Cc1cc(NC(=O)CSCc2nc(-c3cccc(Cl)c3)oc2C)no1` the fluorescence fold increase was 1.06.
`Cc1ccc(S(=O)(=O)Nc2ccc3ncccc3c2)cc1` gave a fluorescence fold increase of 1.18.
With `CN(C)CCCn1c(N)c(C#N)c2nc(C#N)c(C#N)nc21` the fluorescence fold increase was 3.35 (active).
For `CCC(C)(NC(=O)c1ccccn1)C(=O)NC1CCCCC1` (stereo not given), the fluorescence fold increase was 1.14.
Compound `Fc1ccccc1CCNc1nnnn1-c1ccccc1` has a fluorescence fold increase of 1.11.
In the case of `Cc1cccc(OCc2nnc(SCC(=O)N3CCN(C(=O)c4ccco4)CC3)n2C)c1C`, the fluorescence fold increase is reported as 1.11.
With `COc1ccccc1N1CCN(C(=O)c2cn(-c3ccccc3)nc2-c2cccnc2)CC1` the fluorescence fold increase was 1.12.
Work on `Fc1c(F)c(C(F)(F)F)c(F)c(F)c1N1CCN(c2ccc3nnc(C(F)(F)F)n3n2)CC1` yielded a fluorescence fold increase of 1.93.
With `CCS(=O)(=O)N1CCCC(C(=O)NCc2ccc(C)cc2)C1` (stereo not given) the fluorescence fold increase was 1.06.
In the case of `CCCCn1c(SCC(=O)NCC2CCCO2)nc2ccc(N3CCOCC3)cc2c1=O` (stereo not given), the fluorescence fold increase is reported as 4.22 (active).
For `COc1ccc(OC)c(CN2C(=O)CCC2(C)C(=O)NC2CCCCCC2)c1` (stereo not given), the fluorescence fold increase was 1.09.
Compound `O=C(CSc1nnc(Cc2ccccc2)n1-c1ccccc1)N1CCOCC1` has a fluorescence fold increase of 1.04.
`COC(=O)C(CC(=O)Nc1cc(C)ccc1C)Nc1ccccc1OC` (stereo not given) gave a fluorescence fold increase of 1.02.
With `CC(=O)c1ccc(NC(=O)N[C@@H](Cc2ccccc2)C(=O)O)cc1` the fluorescence fold increase was 1.09.
For `CCN(CC)S(=O)(=O)c1cccc(C(=O)Nc2cc(C)nn2-c2nc(C)cc(C)n2)c1`, the fluorescence fold increase was 1.03.
Compound `COc1ccc(CSc2nc(N3CCOCC3)c3c(c2C#N)CC(C)(C)OC3)cc1` has a fluorescence fold increase of 1.08.
In the case of `COc1ccc(-n2c(C)nc3c(cnn3-c3ccccc3)c2=O)cc1`, the fluorescence fold increase is reported as 1.1.
`CCOc1cc2[nH]c(=S)n(CCCN3CCCC3=O)c(=O)c2cc1OCC` gave a fluorescence fold increase of 1.07.
With `CCOC(=O)CSc1nnc(-c2ccco2)n1C` the fluorescence fold increase was 1.04.
For `COC(=O)COc1ccc2oc(=O)cc(C)c2c1`, the fluorescence fold increase was 2.31 (active).
Compound `COc1cccc(-c2nc3cc(C)ccc3o2)c1` has a fluorescence fold increase of 1.2.
`Cc1nc2cc(-c3ccc(F)cc3)nn2c(N2CCOCC2)c1C` gave a fluorescence fold increase of 1.16.
`CCOC(=O)N1CCN(C(=O)CNC(=O)Cc2ccc(Cl)cc2)CC1` showed a fluorescence fold increase of 1.08.
For `Cc1ccc(S(=O)(=O)c2nc(NCCCn3ccnc3)sc2Cl)cc1`, the fluorescence fold increase was 1.12.
`N#CCSc1nc2ccccc2c(=O)n1-c1ccccc1` gave a fluorescence fold increase of 1.11.
In the case of `O=C(NCCCN1CCCCCC1)C1CC(=O)N(C2CCCC2)C1` (stereo not given), the fluorescence fold increase is reported as 1.16.
`COc1ccc(-c2cc(C(=O)NC(C(=O)O)C(C)C)c(C)o2)cc1OC` (stereo not given) showed a fluorescence fold increase of 1.05.
In the case of `Cc1c(C(=O)OCC(=O)N(CCC#N)c2ccccc2)oc2c1ccc1ccccc12`, the fluorescence fold increase is reported as 2.16 (active).
`CC(=O)c1cc(C#N)c(SCC(=O)C(C)(C)C)nc1C` showed a fluorescence fold increase of 1.08.
In the case of `Cc1nn2c3cc(N4CCOCC4)ccc3nc2c2ccccc12`, the fluorescence fold increase is reported as 1.11.
With `O=C1CC2(CCCCC2)Oc2ccc(OCC(=O)N3CCOCC3)cc21` the fluorescence fold increase was 5.15 (active).
`CCOC(=O)N1CCN(C(=O)CSc2ccc(Cl)cc2)CC1` showed a fluorescence fold increase of 1.07.
Work on `COC(=O)C1=C(C)N(C)C(C)=C(C(=O)OC)C1c1cccc(Br)c1` yielded a fluorescence fold increase of 1.12.
In the case of `CCCCc1nccn1CCn1ccnc1CCCC`, the fluorescence fold increase is reported as 1.03.
In the case of `Cc1cc(C)c2c(n1)nn1c(N3CCOCC3)cc(C)nc21`, the fluorescence fold increase is reported as 2.97 (active).
Compound `c1ccc2cc3[nH]c(CN4CCCCC4)nc3cc2c1` has a fluorescence fold increase of 1.35.
For `CCOC(=O)N1CCN(C(=O)c2nn(-c3ccc(C)cc3)c(=O)c3c2c2ccccc2n3C)CC1`, the fluorescence fold increase was 2.21 (active).
With `COc1ccc(N2C(=O)CCC(C(=O)Nc3ccccn3)C2c2ccc(OC)c(OC)c2)cc1` (stereo not given) the fluorescence fold increase was 0.92.
Work on `CCOc1ccc2cc(C#N)c(SCC(=O)OC)nc2c1` yielded a fluorescence fold increase of 1.95.
Compound `CCCCC(=O)N1CC2(C)CN(C(=O)CCCC)CC(C)(C1)C2=O` has a fluorescence fold increase of 1.09.
For `CC12CCC(C(=O)N(CCC#N)CCC#N)(CC1=O)C2(C)C` (stereo not given), the fluorescence fold increase was 1.07.
With `CC1(C)C(=O)Nc2ccccc2N1C(=O)COC(=O)Cn1cnc2ccccc2c1=O` the fluorescence fold increase was 1.03.
For `Cc1cccn2c(=O)c3cc(C(=O)N4COCC4(C)C)n(C)c3nc12`, the fluorescence fold increase was 4.96 (active).
In the case of `CCOc1cc(C2C(C(=O)OC)=CN(C3CCCC3)C=C2C(=O)OC)cc(Br)c1O`, the fluorescence fold increase is reported as 2.88 (active).
In the case of `NC(=O)CSc1oc(-c2cccs2)nc1S(=O)(=O)c1ccccc1`, the fluorescence fold increase is reported as 1.22.
With `COC(=O)c1ccc2c(=O)n(CC3CCCO3)c(=S)[nH]c2c1` (stereo not given) the fluorescence fold increase was 1.06.
In the case of `O/N=C(\c1ccc2c(c1)OCCO2)C1CCCCC1`, the fluorescence fold increase is reported as 1.08.
Work on `Cc1ccc(C(=O)OCC(=O)NCc2ccc3c(c2)OCO3)s1` yielded a fluorescence fold increase of 0.99.
With `Fc1ccc2[nH]c3c(N4CCN(Cc5ccc6c(c5)OCO6)CC4)ncnc3c2c1` the fluorescence fold increase was 1.38.
In the case of `CCOC(=O)N1CCN(C(=O)c2ccc3nc4cc(Cl)ccc4c(=O)n3c2)CC1`, the fluorescence fold increase is reported as 3.31 (active).
Compound `CC(C)C(c1nnnn1C1CCCC1)N1CCN(c2ccccc2F)CC1` (stereo not given) has a fluorescence fold increase of 1.02.
Work on `Cc1nonc1NC(=O)c1ccccc1Br` yielded a fluorescence fold increase of 1.01.
Work on `Cc1noc(COc2ccccc2OCC(O)CNC(C)(C)C)n1` (stereo not given) yielded a fluorescence fold increase of 1.04.
`CCOc1ccc(OCC)c(NC(=O)CSc2nnc(Cn3cnc4ccccc43)n2C)c1` showed a fluorescence fold increase of 1.12.
With `c1ccc(COc2nsnc2N2CCOCC2)cc1` the fluorescence fold increase was 1.12.
`O=C(CCN1C(=O)c2ccccc2C1=O)NCCN1CCOCC1` gave a fluorescence fold increase of 1.02.
For `COC(=O)C(C)Sc1ccc2nnc(-c3cccc(F)c3)n2n1` (stereo not given), the fluorescence fold increase was 2.06 (active).
Compound `CCOC(=O)c1ccc(NC(=O)CSc2ncccn2)cc1` has a fluorescence fold increase of 1.02.
With `N/C(=N\c1nc2ccccc2o1)NC(=O)C(Cc1ccccc1)N1C(=O)c2ccccc2C1=O` (stereo not given) the fluorescence fold increase was 1.09.
In the case of `CC(=O)c1sc2nc(SCC(=O)N3CCCCC3)[nH]c(=O)c2c1C`, the fluorescence fold increase is reported as 2.68 (active).
`O=C(CSc1nc2c(cnn2-c2ccc(F)cc2)c(=O)[nH]1)N1CCCCCC1` gave a fluorescence fold increase of 1.11.
With `CC(C)CC(=O)N=C1SC2CS(=O)(=O)CC2N1CCc1ccccc1` (stereo not given) the fluorescence fold increase was 1.1.
In the case of `O=C(C1CCN(S(=O)(=O)Cc2ccccc2)CC1)N1CCCc2ccccc21`, the fluorescence fold increase is reported as 1.08.
In the case of `C=C(Br)Cn1c(CCCC)nc2ccccc21`, the fluorescence fold increase is reported as 1.05.
`COc1ccc(CCNS(=O)(=O)c2ccc(F)cc2)cc1OC` showed a fluorescence fold increase of 1.09.
With `CCOC(=O)c1ccn(-c2nc(-c3ccco3)cc(C(F)(F)F)n2)n1` the fluorescence fold increase was 2.09 (active).
For `c1ccc(-c2oc3ncnc(N4CCOCC4)c3c2-c2ccccc2)cc1`, the fluorescence fold increase was 2.38 (active).
Work on `CCCc1[nH]nc2c1C(c1c(C)nn(-c3ccccc3)c1Cl)C(C#N)=C(N)O2` (stereo not given) yielded a fluorescence fold increase of 1.09.
